# Assay outcomes as filed in PubChem BioAssay.
# Compounds with a hit are over-represented: about 4.8% of the library has one in this group of screens.
# DAX1 inh-1: DAX1 (NR0B1) inhibition, primary screen; HEK293T StAR-luciferase reporter, SF-1/DAX-1 repression relief; hit rate 1.1% among 370,000; inhibition, % at 6.8 µM;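 active = inhibition above the mean over all tested compounds plus 3 SD, cut at about 3.6% in these data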;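 note: 0% = DAX-1 cells with DMSO and 100% = cells lacking DAX-1 with DMSO; higher inhibition means more luminescence from relief of DAX-1 repression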
# hgDAF12 agonist: activates the H. glycines DAF-12 receptor ligand-binding domain. HEK293 GAL4-hgDAF12 UAS-luciferase reporter, agonist luminescence; normalized to butyrate control. activation, % at 6.8 µM. hit rate 1.8% among 370,000;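 active = activation above a cutoff set at the mean of all screened compounds plus 3 SD, cut at about 10% in these data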;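 note: 0% = DMSO wells and 100% = sodium butyrate wells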
# ssDAF12 agonist: activators of S. stercoralis DAF-12 nuclear receptor | HEK293 ssDAF-12/GRIP1 lit1-tk-luc reporter, luminescence; % of 3 µM dafachronic acid response | activation, % at 6.8 µM | hit rate 1% among 370,000 | AID 652126;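 active = activation above the mean over all tested compounds plus 3 SD, cut at about 0.9% in these data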;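 note: 0% = DMSO-only wells and 100% = 3 µM delta7-dafachronic acid wells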
# hcDAF-12 act: activators of H. contortus DAF-12 nuclear receptor. activation, % at 6.8 µM. HEK293 hcDAF-12 lit1-tk-luc reporter, luminescence; 0% DMSO, 100% Δ7-dafachronic acid. hit rate 1.4% among 370,000. AID 652067;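 active = activation above the mean of all tested compounds plus 3 SD, cut at about 5.5% in these data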;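 note: 100% = response to 3 µM Δ7-dafachronic acid high control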
# DAX1 inh-2: inhibits human nuclear receptor DAX1; P51843; HEK293 Gal4-DAX1 luciferase reporter, luminescence; inhibition, % at 6.75 µM; hit rate 0.99% among 340,000; AID 504766;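 active = inhibition above the mean over all tested compounds plus 3 SD, cut at about 4.2% in these data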;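 note: 0% = DAX1-transfected cells with DMSO and 100% = empty-vector control cells with DMSO; inhibition shows as a rise in luminescence from relieved DAX1 repression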
# Target sequence (P51843 207-470 limits assumed): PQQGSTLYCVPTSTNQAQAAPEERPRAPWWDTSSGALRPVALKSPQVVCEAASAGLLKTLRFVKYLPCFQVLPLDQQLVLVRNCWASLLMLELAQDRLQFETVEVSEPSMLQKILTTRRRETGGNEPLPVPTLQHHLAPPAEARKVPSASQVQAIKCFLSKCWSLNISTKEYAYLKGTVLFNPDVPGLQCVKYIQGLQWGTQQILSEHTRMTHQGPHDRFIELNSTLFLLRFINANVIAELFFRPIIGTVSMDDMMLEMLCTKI
# SMARCA2 activ: activators of SMARCA2 function | MG213 cells, MMTV-luciferase reporter, dexamethasone, overnight | hit rate 1% among 370,000 | activation, % at 9.1 µM; in the data active = activation above about 7.8%;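 note: 0% = vehicle wells and 100% = reference activator wells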
# * = called active by the depositor; · = no result shown.
SMILES,DAX1 inh-1,hgDAF12 agonist,ssDAF12 agonist,hcDAF-12 act,DAX1 inh-2,SMARCA2 activ
Clc1cccc(Cc2c(-c3cccc(Br)c3)nc3c4ccccc4ccn23)c1,1.2,2.6,-0.5,6.1*,·,-1.9
O=C(NCc1ccc(F)cc1)c1cnc2n(c1=O)CCS2,-0.4,-0.5,-0.8,1.2,3.9,-1.7
COC(=O)[C@]12C[C@H](CC(=O)NCCCN3CCCC3=O)C(=O)N(Cc3ccccc3)C1=C[C@H](C(C)(C)C)O[C@@H]2C,-0.8,0.9,-1.0,-0.8,·,4.3
CC(=O)c1cc(-c2ccccc2S(=O)(=O)NC(C)(C)C)c(=O)n2c1CCC2,-0.7,4.6,-1.1,-0.4,·,-0.5
O=C(NNc1ncnc2ccccc12)c1cccc(Cl)c1,1.4,11.4*,0.8,3.3,5.8*,3.0
CN(C)[C@H]1CCN(c2cccc3c2S(=O)(=O)N2CC[C@@H](C2)O3)C1,-0.8,0.9,-1.4,-3.7,·,-1.7
COCC(C)NC(=O)c1cc2cccc([N+](=O)[O-])c2[nH]1 (stereo not given),-0.6,3.6,0.3,2.9,1.5,-1.0
Cc1c(C)c2c(OCC(=O)NCc3ccncc3)cc3c(c2oc1=O)CCC(C)(C)O3,0.1,1.0,0.1,0.4,5.9*,0.7
CCn1c(-c2ccc(N(C)C)cc2)nc2ccccc21,-0.6,3.2,-0.3,3.6,-1.4,-2.1
OC(COc1cccc2ccccc12)CN1CCOCC1 (stereo not given),0.3,-4.6,-0.5,-0.4,0.5,-0.9
COC(=O)c1c(C)[nH]c(C=O)c1-c1ccccc1,0.4,0.1,-0.7,0.1,·,2.5
COc1cccc(/C(O)=C/c2nc3ccc(C(=O)NCCc4cccc(C)c4)cc3[nH]c2=O)c1,0.5,2.6,1.1*,0.8,0.0,0.3
CCC(C)[C@H](NC(=O)OC(C)(C)C)C(=O)N[C@@H](Cc1ccccc1)C(=O)OC (stereo not given in full),-0.3,-4.3,-0.6,-0.9,·,-2.5
O=C(NCc1ccccc1)C(c1cc2ccccc2o1)n1c(=O)c(-c2ccccc2)nc2ccccc21 (stereo not given),3.8*,5.4,0.5,4.1,·,2.4
CCOC(=O)CCCCCC(=O)Nc1ccc2c(c1)C(=O)N([C@H](C)CO)C[C@@H](C)[C@@H](CN(C)S(=O)(=O)c1ccc(C)cc1)OCCCC[C@H](C)O2,-1.0,-0.7,-0.7,-0.1,·,-1.7
Cc1cc(Cl)ccc1NC(=O)/C=N/O,0.3,-1.4,-1.1,2.0,2.5,-2.1
Cn1nc2c3cc(F)ccc3n(Cc3ccc(F)cc3)cc-2c1=O,0.1,-0.4,-0.5,-1.8,-0.9,-2.5
O=C(Nc1ccc(F)cc1)C(c1cc2ccccc2o1)N1CCN(c2cccc(C(F)(F)F)n2)CC1 (stereo not given),0.7,-0.6,2.3*,0.5,·,4.6
C[C@H]1CCC(=O)N(CCSc2ccc(Br)cc2)CC1,0.3,7.0,-0.7,0.1,1.3,4.8
CC(C)NC(=O)CSc1nc(-c2ccccc2)cs1,3.2,10.8*,-1.1,1.0,4.7*,3.2
O=C(c1cc2ccccc2oc1=O)N(Cc1ccccc1F)C1CCS(=O)(=O)C1 (stereo not given),2.2,4.9,-0.7,5.8*,0.8,3.2
COc1cc(NS(=O)(=O)c2ccc(NC(=O)COc3ccccc3C)cc2)nc(OC)n1,1.2,1.4,-0.3,-1.2,0.2,-1.5
CC(C)C1C(=O)N(Cc2cn(CC3CCCCC3)nn2)CCS(=O)(=O)N1Cc1ccc(-c2ccc(Cl)cc2)cc1 (stereo not given),-0.6,-3.9,-1.3,-0.5,-1.2,-2.8
Cn1c(CNC(=O)c2ccc(Cl)cc2)nnc1SCC(=O)NC1CCCC1,-0.2,-1.4,-1.5,0.3,6.5*,-1.9
Cc1ccc2nc(-c3ccc(CN4CCC5(CC4)CNc4ccccc45)cc3)c(-c3ccccc3)nc2c1,-0.8,4.4,-1.5,-0.2,·,6.9
SMILES,DAX1 inh-1,hgDAF12 agonist,ssDAF12 agonist,hcDAF-12 act,DAX1 inh-2,SMARCA2 activ
CCCCNC(=O)c1cc2c(-c3ccc(Cl)cc3)nn(C)c2s1,-0.7,5.6,0.5,5.9*,3.6,-2.7
CC(NC(=O)c1ccccc1NS(=O)(=O)c1ccc(CCC(=O)O)cc1)c1ccccc1 (stereo not given),0.7,-0.1,-1.5,0.6,0.4,-1.8
O=CN1CCN(C(=O)C2CCN(c3ncnc4c3sc3cccc(F)c34)CC2)CC1,-2.4,2.3,-1.1,-1.2,·,-4.1
CC(C)(C)OC(=O)N/N=C\C=C\c1ccc2c(c1)OCO2,2.0,12.6*,-0.3,2.4,0.2,6.7
C[C@H]1Cn2cnc(C(=O)N3CCN(c4ccccc4)CC3)c2C(=O)N1,-1.2,-2.2,-0.6,0.3,·,-1.1
CCn1c(CNC(=O)c2ccc(Cl)cc2)nnc1SCC(=O)N1CCOCC1,4.5*,-0.1,-1.0,0.1,0.6,-0.2
CN(C)N1C(N)=C(C#N)C(c2cccc3ccccc23)C2=C1CC(c1ccccc1)CC2=O (stereo not given),0.0,-0.9,-1.7,0.4,5.6*,-1.2
COc1ccc(C(=O)C(=NN)c2ccccc2)cc1,2.6,12.3*,0.2,0.5,1.1,2.7
COc1cc(NC(=O)CSc2nnc3c(C)cc4cc(C)cc(C)c4n23)c(C(=O)O)cc1OC,-0.1,10.7*,-0.1,0.8,-0.5,-3.4
COc1ccc(S[C@]2(C(=O)NC3CC3)CC(=O)N[C@@H]2c2ccc(OC)cc2)cc1,-0.1,3.0,-1.0,0.3,·,-1.6
CCN1CCN(c2ccc(S(=O)(=O)N3CCOCC3)cc2NC(=O)c2ccc(C(F)(F)F)cc2)CC1,-0.1,1.8,-0.8,-0.9,5.9*,-0.4
CCCc1cc(=O)oc2cc(OCC(=O)NCCCn3ccnc3)ccc12,-0.2,0.7,-1.1,-1.1,0.2,0.4
O=C(/C=C/Nc1ccc(Br)cc1F)c1ccccc1,2.5,2.2,-0.3,4.8,-1.5,3.4
CCN1CCCCC(NC(=O)c2cccc(C(F)(F)F)c2)C1=O (stereo not given),-0.5,-0.5,-1.0,-0.6,·,-3.5
CS(=O)(=O)c1cccc(-c2nnc(NC(=O)CCS(=O)(=O)c3ccccc3)o2)c1,0.7,3.3,-0.4,0.9,4.6*,0.3
Cc1cccc(C(=O)Nc2c(-c3ccc(C(F)(F)F)cc3)nc3ncccn23)c1,0.2,2.8,-0.1,4.5,·,4.9
CCNc1nc(-c2ccc(Cl)cc2)cs1,1.2,11.7*,-0.2,2.4,1.2,3.3
Cc1ccc(NC(=O)c2cnn(-c3ccccc3)c2C)cc1,2.0,10.7*,1.1*,4.4,2.3,2.5
CC1CCCN(C(=O)CSc2nnc(-c3cccs3)o2)C1 (stereo not given),1.5,11.5*,-0.7,3.0,0.4,4.3
Cc1ccc(C2=NOC(=O)/C2=C\c2ccc(C)o2)cc1,-0.1,-1.2,-1.2,0.4,5.8*,1.7
O=C(Nc1nc2ccccc2[nH]1)c1ccc(Cl)cc1,0.5,9.9,0.3,5.8*,-3.4,4.0
COc1cc([N+](=O)[O-])ccc1NC(=O)COC(=O)c1n[nH]c2ccccc12,-0.3,-0.7,-1.0,6.3*,-2.3,-1.4
